From PubChem BioAssay (NCATS)
Records with an inconclusive call do not appear. Activity calls are given as the source filed them. Calls follow the shape of the dose curve; as a rule, active = well fitted curve in the direction sought with a large enough effect; inconclusive = small, poorly fitted or top-dose-only effect, or another doubt; inactive = no such curve, though single readings can be large; an effect the other way counts as inactive or inconclusive.

Experiments:
CAOV3 = assay: Primary qHTS to identify gynecologic anti-cancer compounds using libraries of approved drugs and bioactive compounds (AID 1345084); conditions: Gynecologic cancer cell panel viability, ATPlite luminescence, 48 h; series mostly up to 57.5 µM; also: nearly all actives have a fitted effect of over 55% in size; also: potency is read from the fitted curve at half-maximal effect
Method in brief: (§1)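 Cytotoxicity screen measuring ATP content by luciferase luminescence. Each compound is applied at five concentrations for 48 h at 37 C with 5% CO2.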

CASKI = assay: as above; conditions: Gynecologic cancer cell panel viability, ATPlite luminescence, 48 h; series mostly up to 57.5 µM
Method in brief: as §1

Es-2 = assay: as above; conditions: Gynecologic cancer cell panel viability, ATPlite luminescence, 48 h; series mostly up to 57.5 µM
Method in brief: as §1

HeLa = assay: as above; conditions: Gynecologic cancer cell panel viability, ATPlite luminescence, 48 h; series mostly up to 57.5 µM
Method in brief: as §1

Hek293T = assay: as above; conditions: Gynecologic cancer cell panel viability, ATPlite luminescence, 48 h, control line for the selectivity index; series mostly up to 57.5 µM
Method in brief: as §1

JEG-3 = assay: as above; conditions: Gynecologic cancer cell panel viability, ATPlite luminescence, 48 h; series mostly up to 57.5 µM
Method in brief: as §1

OV90 = assay: as above; conditions: Gynecologic cancer cell panel viability, ATPlite luminescence, 48 h; series mostly up to 57.5 µM
Method in brief: as §1

PA-1 = assay: as above; conditions: Gynecologic cancer cell panel viability, ATPlite luminescence, 48 h; series mostly up to 57.5 µM
Method in brief: as §1

SKOV3 = assay: as above; conditions: Gynecologic cancer cell panel viability, ATPlite luminescence, 48 h; series mostly up to 57.5 µM
Method in brief: as §1

Tov-21-G = assay: as above; conditions: Gynecologic cancer cell panel viability, ATPlite luminescence, 48 h; series mostly up to 57.5 µM
Method in brief: as §1

Tov112D = assay: as above; conditions: Gynecologic cancer cell panel viability, ATPlite luminescence, 48 h; series mostly up to 57.5 µM
Method in brief: as §1

C33A = assay: as above; conditions: Gynecologic cancer cell panel viability, ATPlite luminescence, 48 h; series mostly up to 57.5 µM
Method in brief: as §1

[1] = qHTS assay to identify inhibitors of the type 1 interferon - major histocompatibility complex class I in skeletal muscle: Counter screen cell viability and HiBit confirmation (AID 1347412); conditions: iHSKM muscle cells + IFN-b, HiBiT or CellTiter-Glo, 24 h; HiBiT; at 45.9 µM (top of the series); also: nearly all actives have a fitted effect of over 60% in size
Method in brief: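 Myoblasts (C25cl48, HLA-B HiBiT) seeded in medium without dexamethasone, IFN-b 4 ng/ml added except unstimulated columns; 1 hr later compounds pinned (12-pt 1:3, top 46 uM final). Incubated 24 hrs, lysed 10 min, luminescence measured.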
% is scaled to controls: 0 for no effect and ±100 for the full control effect.

Cc1ccc(OC[C@H](O)[C@H](C)NC(C)C)c2c1CCC2
inactive: Potency (CAOV3) | Potency (CASKI) | Potency (Es-2) | Potency (HeLa) | Potency (Hek293T) | Potency (JEG-3) | Potency (OV90) | Potency (PA-1) | Potency (SKOV3) | Potency (Tov-21-G) | Potency (Tov112D)

CCn1nc(C2CCN(C(=O)CCO)CC2)nc1-c1cnc(N)c(-c2nnc(C(C)(C)C)o2)n1
inactive: Potency (C33A) | Potency (Es-2) | Potency (HeLa) | Potency (Hek293T) | Potency (JEG-3) | Potency (OV90) | Potency (Tov112D) | activity change, negative = inhibition [1] -28.4%
active: Potency (SKOV3) 1.78 µM

CCNC(=O)c1noc(-c2cc(Cl)c(O)cc2O)c1-c1ccc(OC)cc1
active: Potency (C33A) 1.12 µM | Potency (Hek293T) 0.355 µM | Potency (PA-1) 0.562 µM | Potency (SKOV3) 2.82 µM | Potency (Tov-21-G) 0.562 µM | Potency (Tov112D) 0.501 µM
inactive: Potency (OV90)

O=S(=O)(c1ccc(Cl)cc1)N1CCN(c2ccnc3cc(Cl)ccc23)CC1
inactive: Potency (CAOV3) | Potency (CASKI) | Potency (Es-2) | Potency (HeLa) | Potency (Hek293T) | Potency (JEG-3) | Potency (OV90) | Potency (PA-1) | Potency (SKOV3) | Potency (Tov-21-G) | Potency (Tov112D)

CCCOc1ccc(CCc2nc3cc(-c4c(C)noc4C)ccc3n2CCN2CCOCC2)cc1
inactive: Potency (C33A) | Potency (Es-2) | Potency (HeLa) | Potency (Hek293T) | Potency (JEG-3) | Potency (OV90) | Potency (PA-1) | Potency (Tov-21-G) | Potency (Tov112D)

CC(C)CCNC(=O)[C@H](CC(C)C)NC(=O)[C@H]1O[C@@H]1C(=O)O
inactive: Potency (CAOV3)

C#Cc1cccc(Nc2nc3cc(C(=O)O)ccc3c3cncnc23)c1
inactive: Potency (C33A) | Potency (JEG-3) | Potency (SKOV3) | Potency (Tov112D)
active: Potency (HeLa) 11.2 µM | Potency (PA-1) 3.55 µM

Cc1cc2c(c(=O)o1)C=C1CC[C@H]([C@H](C)Cn3cnc(=N)c4[nH]cnc43)C[C@@H]1O2
inactive: Potency (CAOV3) | Potency (CASKI) | Potency (Es-2) | Potency (HeLa) | Potency (Hek293T) | Potency (JEG-3) | Potency (OV90) | Potency (PA-1) | Potency (SKOV3) | Potency (Tov-21-G) | Potency (Tov112D)

CC(C)CCNC(=O)c1ccc2c(c1)nc(Nc1n[nH]c3ccc(-c4ccccc4OC(F)(F)F)cc13)n2C1CCC(O)CC1 (stereo unspecified)
inactive: Potency (CAOV3) | Potency (CASKI) | Potency (Es-2) | Potency (HeLa) | Potency (Hek293T) | Potency (JEG-3) | Potency (OV90) | Potency (PA-1) | Potency (SKOV3) | Potency (Tov-21-G) | Potency (Tov112D)
